Key:
Assay in all cases: log2 ratio of Biotin-Ahx-Ub-VS probe labelling (fragment/DMSO); higher = less target engagement (more negative = stronger competition), active = hit call of the paper (q ≤ 0.05, log2 ratio ≤ -1)
Conditions in all cases: compound concentration: 200 uM; treatment time: 3 h
USP42 = biological target: T1, USP42 (UniProt Q9H9J4)
T1 sequence (whole entry): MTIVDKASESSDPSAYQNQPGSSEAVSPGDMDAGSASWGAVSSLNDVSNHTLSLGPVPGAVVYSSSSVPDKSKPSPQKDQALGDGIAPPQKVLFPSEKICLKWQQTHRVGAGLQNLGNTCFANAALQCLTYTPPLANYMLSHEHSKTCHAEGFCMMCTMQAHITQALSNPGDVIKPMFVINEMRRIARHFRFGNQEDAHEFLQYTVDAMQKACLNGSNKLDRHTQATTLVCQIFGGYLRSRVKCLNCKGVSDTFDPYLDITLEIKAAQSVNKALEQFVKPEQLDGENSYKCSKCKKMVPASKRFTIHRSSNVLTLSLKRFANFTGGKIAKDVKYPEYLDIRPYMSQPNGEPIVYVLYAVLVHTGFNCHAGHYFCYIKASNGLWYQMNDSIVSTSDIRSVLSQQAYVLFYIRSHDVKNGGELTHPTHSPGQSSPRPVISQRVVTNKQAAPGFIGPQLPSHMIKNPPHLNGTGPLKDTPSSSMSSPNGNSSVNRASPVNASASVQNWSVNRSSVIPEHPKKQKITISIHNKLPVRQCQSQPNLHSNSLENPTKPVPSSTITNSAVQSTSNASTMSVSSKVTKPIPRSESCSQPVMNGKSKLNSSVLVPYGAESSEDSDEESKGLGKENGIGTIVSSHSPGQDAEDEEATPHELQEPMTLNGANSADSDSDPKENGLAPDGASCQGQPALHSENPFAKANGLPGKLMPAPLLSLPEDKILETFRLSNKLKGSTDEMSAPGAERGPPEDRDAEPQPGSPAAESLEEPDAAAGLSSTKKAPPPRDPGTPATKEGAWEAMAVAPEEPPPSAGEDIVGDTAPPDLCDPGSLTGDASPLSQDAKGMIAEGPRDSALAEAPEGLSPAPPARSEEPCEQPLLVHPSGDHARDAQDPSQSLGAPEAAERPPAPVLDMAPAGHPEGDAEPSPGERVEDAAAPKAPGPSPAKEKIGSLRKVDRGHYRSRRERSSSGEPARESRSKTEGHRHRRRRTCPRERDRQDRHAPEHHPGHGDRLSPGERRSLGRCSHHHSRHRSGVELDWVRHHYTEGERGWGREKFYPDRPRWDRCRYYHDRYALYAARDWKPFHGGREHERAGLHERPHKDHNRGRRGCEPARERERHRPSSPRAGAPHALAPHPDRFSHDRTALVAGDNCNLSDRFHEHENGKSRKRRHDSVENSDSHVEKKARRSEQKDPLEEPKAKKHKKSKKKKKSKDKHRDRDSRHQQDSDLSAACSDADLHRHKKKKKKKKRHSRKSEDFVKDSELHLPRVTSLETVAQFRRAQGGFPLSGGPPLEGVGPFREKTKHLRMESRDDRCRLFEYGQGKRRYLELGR
Summary of the method: (§1)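 HEK293T lysate (495 µg per sample, in Tris/CHAPS/IGEPAL buffer with protease inhibitors) was treated in triplicate with fragment at 200 µM or with DMSO for 3 h. It was then treated with Biotin-Ahx-Ub-VS (0.5 µM final) for 1 h. Labelled DUBs were NeutrAvidin-enriched, digested with LysC and trypsin, and run by diaPASEF LC-MS/MS. Spectronaut label-free quantities were global-median-normalised. Values are average log2 ratios fragment/DMSO by unpaired t-test, using proteins with ≥2 unique peptides.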

USP46 = USP46 (UniProt P62068)
Summary of the method: as §1

USP47 = biological target: T2, USP47 (UniProt Q96K76)
T2 sequence (whole entry): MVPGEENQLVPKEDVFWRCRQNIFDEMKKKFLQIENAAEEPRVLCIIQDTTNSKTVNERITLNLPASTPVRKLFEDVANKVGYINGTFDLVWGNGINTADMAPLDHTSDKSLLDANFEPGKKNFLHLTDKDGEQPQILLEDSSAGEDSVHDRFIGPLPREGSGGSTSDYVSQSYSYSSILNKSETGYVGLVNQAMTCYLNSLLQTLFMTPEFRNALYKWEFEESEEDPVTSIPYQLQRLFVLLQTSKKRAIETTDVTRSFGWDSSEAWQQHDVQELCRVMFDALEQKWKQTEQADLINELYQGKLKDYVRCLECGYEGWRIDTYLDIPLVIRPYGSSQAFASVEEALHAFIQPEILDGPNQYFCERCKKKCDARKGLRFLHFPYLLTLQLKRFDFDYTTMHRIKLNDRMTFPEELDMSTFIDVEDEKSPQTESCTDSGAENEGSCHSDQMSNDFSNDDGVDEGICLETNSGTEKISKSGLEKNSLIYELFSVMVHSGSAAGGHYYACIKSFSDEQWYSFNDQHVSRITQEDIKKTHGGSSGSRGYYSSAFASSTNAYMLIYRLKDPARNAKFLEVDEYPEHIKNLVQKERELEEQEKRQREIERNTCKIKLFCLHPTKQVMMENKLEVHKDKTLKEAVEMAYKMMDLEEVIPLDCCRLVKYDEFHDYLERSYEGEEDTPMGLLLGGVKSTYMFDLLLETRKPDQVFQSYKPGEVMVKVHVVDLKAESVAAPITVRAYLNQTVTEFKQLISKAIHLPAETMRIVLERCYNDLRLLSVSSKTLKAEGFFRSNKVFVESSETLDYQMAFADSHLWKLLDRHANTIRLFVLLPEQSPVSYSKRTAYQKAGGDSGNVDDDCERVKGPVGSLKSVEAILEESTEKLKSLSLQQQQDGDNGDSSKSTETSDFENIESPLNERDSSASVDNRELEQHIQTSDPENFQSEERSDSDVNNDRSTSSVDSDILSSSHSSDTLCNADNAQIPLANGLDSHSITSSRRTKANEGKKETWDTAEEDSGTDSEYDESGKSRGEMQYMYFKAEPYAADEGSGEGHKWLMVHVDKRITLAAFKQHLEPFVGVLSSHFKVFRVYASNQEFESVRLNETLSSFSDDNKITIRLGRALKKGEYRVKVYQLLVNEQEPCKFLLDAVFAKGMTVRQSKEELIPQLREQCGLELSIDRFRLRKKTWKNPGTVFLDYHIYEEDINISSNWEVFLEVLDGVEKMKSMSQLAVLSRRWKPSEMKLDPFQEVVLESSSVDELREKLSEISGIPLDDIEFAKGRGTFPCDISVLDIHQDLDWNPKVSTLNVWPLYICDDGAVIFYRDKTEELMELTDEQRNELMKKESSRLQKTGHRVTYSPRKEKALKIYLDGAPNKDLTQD
Summary of the method: as §1

USP48 = biological target: T3, USP48 (UniProt Q86UV5)
T3 sequence (whole entry): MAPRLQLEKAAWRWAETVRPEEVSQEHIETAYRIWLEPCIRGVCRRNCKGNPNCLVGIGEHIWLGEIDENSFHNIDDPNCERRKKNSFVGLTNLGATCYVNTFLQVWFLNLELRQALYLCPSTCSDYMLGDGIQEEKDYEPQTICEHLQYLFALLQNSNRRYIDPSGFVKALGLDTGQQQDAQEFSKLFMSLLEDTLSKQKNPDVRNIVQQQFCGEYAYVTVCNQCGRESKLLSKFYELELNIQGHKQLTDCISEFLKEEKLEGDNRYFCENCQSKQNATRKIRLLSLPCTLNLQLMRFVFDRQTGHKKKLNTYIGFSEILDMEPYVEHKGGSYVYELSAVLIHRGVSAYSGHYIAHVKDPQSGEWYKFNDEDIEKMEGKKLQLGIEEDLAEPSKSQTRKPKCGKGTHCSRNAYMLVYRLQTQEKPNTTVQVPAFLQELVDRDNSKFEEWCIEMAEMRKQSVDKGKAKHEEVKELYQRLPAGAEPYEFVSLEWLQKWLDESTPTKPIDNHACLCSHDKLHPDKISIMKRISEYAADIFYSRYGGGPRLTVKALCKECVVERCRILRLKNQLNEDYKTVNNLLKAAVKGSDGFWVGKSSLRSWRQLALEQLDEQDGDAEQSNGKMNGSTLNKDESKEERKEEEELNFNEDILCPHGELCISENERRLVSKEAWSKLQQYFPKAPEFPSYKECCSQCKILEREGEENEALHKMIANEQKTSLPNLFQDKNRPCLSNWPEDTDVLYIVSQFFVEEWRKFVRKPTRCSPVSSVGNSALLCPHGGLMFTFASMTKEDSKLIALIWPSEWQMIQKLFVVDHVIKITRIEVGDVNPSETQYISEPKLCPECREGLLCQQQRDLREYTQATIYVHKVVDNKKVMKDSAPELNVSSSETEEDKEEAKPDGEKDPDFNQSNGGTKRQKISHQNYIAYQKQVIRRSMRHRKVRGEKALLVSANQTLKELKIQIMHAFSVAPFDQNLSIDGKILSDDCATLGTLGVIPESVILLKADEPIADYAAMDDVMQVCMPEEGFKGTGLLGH
Summary of the method: as §1

USP5 = biological target: T4, USP5 (UniProt P45974)
T4 sequence (whole entry): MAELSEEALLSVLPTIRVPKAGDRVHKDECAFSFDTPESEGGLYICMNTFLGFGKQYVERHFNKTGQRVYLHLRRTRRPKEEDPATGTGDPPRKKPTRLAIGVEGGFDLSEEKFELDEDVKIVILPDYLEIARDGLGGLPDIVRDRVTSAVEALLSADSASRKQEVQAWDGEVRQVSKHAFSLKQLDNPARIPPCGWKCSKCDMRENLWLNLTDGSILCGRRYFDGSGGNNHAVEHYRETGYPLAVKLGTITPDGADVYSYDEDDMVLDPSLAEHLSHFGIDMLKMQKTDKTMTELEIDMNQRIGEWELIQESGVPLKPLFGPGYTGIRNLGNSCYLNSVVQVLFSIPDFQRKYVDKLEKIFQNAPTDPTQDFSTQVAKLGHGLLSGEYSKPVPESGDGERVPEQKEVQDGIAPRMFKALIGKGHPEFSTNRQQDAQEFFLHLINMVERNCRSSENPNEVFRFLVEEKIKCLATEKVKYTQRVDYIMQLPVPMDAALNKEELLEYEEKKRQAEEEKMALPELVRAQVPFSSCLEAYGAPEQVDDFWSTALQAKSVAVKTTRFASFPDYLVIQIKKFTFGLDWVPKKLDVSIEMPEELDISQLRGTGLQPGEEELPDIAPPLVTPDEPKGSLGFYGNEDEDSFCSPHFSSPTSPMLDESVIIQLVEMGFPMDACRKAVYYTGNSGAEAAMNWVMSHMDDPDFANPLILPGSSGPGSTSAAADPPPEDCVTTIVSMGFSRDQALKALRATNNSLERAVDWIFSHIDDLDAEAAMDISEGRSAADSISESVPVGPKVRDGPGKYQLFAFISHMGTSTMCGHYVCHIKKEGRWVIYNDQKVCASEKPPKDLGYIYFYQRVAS
Summary of the method: as §1

USP54 = USP54 (UniProt Q70EL1)
Summary of the method: as §1

USP7 = USP7 (UniProt Q93009)
Summary of the method: as §1

USP8 = biological target: T5, USP8 (UniProt P40818)
T5 sequence (whole entry): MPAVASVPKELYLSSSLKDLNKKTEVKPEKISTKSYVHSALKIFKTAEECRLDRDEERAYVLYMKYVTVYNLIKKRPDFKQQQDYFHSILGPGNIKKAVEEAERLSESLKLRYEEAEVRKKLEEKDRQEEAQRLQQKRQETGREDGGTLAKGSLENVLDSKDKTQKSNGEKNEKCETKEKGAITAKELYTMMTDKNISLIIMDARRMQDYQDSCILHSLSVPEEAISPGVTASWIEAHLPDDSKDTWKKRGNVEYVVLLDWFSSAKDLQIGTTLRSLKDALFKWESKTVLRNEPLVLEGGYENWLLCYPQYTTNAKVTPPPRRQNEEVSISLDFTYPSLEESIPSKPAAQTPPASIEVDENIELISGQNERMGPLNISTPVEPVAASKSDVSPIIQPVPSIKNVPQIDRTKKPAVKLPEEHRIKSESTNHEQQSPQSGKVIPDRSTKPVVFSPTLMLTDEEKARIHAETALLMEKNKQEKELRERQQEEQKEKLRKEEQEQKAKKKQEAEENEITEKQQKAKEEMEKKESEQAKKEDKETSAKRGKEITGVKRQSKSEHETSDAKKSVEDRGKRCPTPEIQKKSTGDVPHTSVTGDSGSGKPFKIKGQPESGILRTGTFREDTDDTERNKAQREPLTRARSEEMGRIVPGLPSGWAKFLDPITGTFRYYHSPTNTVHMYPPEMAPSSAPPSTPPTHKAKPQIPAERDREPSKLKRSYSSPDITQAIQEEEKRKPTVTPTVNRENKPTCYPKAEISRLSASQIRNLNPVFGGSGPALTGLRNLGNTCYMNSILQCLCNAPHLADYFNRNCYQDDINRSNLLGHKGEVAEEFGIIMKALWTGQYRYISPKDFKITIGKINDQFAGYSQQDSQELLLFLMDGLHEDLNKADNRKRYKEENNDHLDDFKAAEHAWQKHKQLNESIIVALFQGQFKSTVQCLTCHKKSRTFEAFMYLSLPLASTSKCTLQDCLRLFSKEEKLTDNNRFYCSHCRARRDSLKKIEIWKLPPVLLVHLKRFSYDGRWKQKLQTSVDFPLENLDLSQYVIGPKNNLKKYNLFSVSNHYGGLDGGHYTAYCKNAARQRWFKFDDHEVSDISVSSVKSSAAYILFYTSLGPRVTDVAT
Summary of the method: as §1

Measured: log2 ratio of Biotin-Ahx-Ub-VS probe labelling

Chain of USP7 (Q93009 whole entry, looked up): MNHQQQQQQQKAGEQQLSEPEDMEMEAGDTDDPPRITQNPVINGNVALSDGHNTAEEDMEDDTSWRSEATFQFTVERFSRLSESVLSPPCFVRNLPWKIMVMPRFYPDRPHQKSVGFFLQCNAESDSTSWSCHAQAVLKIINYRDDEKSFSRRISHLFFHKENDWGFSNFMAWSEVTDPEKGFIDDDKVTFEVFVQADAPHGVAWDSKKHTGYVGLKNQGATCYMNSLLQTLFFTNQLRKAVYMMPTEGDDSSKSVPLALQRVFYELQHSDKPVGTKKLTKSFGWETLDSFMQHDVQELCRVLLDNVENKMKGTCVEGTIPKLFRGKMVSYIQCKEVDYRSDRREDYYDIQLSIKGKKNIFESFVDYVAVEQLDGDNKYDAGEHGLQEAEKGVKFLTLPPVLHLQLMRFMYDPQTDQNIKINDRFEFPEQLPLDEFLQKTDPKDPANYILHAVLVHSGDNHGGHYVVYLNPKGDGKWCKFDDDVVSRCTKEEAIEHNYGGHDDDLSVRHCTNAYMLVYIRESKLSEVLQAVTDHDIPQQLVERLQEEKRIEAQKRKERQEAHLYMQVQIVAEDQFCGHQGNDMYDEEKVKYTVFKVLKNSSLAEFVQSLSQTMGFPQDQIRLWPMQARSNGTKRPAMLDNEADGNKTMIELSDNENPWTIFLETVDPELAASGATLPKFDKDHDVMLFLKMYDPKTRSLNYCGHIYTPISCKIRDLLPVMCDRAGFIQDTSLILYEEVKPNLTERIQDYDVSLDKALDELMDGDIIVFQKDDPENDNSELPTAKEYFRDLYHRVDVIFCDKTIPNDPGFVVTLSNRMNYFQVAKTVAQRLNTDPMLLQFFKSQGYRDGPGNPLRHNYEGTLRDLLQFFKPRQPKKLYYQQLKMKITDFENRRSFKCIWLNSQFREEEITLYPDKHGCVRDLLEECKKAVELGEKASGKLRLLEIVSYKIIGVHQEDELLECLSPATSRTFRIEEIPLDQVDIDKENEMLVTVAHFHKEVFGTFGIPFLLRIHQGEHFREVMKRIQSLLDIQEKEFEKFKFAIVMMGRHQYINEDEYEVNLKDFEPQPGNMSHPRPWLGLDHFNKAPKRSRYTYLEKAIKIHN
Chain of USP46 (P62068 whole entry): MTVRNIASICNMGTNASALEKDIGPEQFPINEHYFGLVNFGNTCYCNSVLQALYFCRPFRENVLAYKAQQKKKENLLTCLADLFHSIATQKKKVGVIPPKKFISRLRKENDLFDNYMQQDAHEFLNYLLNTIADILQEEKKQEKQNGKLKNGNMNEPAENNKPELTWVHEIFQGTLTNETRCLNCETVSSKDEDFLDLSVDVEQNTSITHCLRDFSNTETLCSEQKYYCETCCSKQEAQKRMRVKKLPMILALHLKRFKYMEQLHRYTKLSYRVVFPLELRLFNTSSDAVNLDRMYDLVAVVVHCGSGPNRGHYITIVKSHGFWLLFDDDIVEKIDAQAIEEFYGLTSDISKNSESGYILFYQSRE
Chain of USP54 (Q70EL1 whole entry): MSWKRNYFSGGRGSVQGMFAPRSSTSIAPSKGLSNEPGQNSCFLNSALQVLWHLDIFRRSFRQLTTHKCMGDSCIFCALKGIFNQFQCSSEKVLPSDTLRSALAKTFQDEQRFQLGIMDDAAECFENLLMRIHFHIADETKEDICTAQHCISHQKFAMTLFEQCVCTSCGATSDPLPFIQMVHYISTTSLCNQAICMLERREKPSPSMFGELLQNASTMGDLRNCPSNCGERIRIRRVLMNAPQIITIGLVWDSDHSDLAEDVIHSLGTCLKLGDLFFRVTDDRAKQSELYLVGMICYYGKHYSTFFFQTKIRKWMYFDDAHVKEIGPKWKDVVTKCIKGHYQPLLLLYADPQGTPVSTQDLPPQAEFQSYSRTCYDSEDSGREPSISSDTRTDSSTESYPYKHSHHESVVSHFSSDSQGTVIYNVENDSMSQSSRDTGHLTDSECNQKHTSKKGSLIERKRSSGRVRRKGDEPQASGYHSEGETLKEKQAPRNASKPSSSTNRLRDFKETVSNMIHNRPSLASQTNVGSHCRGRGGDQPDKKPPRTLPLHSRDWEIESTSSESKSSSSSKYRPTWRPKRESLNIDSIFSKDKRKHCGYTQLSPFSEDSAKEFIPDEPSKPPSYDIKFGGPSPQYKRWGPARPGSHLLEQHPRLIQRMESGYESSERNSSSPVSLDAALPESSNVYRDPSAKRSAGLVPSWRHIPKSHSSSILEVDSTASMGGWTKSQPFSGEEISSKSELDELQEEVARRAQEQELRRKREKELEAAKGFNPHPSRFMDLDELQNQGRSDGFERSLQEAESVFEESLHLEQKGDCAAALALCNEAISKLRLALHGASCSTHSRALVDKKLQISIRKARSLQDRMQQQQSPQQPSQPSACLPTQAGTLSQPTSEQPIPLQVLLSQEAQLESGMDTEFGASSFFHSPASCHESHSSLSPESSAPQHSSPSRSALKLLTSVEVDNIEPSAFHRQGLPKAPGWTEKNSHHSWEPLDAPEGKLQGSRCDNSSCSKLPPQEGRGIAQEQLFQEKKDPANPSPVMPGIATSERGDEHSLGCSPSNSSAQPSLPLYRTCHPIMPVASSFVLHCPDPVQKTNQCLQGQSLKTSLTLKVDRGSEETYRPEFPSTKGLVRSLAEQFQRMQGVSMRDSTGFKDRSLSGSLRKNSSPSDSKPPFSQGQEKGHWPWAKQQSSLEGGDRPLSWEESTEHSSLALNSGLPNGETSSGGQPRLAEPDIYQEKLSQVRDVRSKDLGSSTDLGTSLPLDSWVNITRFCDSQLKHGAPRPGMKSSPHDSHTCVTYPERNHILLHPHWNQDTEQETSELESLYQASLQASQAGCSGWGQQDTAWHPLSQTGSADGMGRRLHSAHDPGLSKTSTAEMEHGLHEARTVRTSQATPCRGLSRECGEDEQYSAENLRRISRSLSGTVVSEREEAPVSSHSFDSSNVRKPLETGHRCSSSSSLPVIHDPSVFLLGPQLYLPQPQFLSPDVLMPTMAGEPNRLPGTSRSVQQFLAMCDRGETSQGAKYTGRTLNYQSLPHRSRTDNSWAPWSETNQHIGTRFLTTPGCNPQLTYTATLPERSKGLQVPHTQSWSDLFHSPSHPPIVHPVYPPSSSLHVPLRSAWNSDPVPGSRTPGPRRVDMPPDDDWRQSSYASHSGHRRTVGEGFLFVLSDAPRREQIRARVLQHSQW

Cl.Cn1cnc2cc(CNC(=O)CCl)ccc21
inactive: USP42 0.00921 | USP46 -0.0392 | USP47 -0.0799 | USP48 0.192 | USP5 -0.445 | USP54 -0.109 | USP7 -0.083 | USP8 -0.103

— the supplement of paper PMC11732987, “Enantioselective OTUD7B fragment discovery through chemoproteomics screening and high-throughput optimisation” (Communications Chemistry, 2025)
